# Compound activity: PubChem BioAssay, several laboratories
# BoNT-A LC inh2 = inhibitors of Botulinum neurotoxin A light chain protease; inhibition, % at 10 µM; AID 588499; 0.17% of 360,000 active; multiplex microsphere protease substrate cleavage, flow cytometry; also: plate controls were buffer without enzyme for full effect and enzyme alone for no effect
# BoNT F protease = BoNT F light chain protease inhibition | Multiplex microsphere protease cleavage assay, flow cytometry | inhibition, % at 10 µM | 0.22% of 360,000 active; in the data active = inhibition above about 35%, passing the limit was not always enough; inconclusive = no clear call, values can overlap the other calls; also: plate controls were buffer without enzyme for full effect and enzyme alone for no effect
# BH1578 lux ind = inducers of Vibrio cholerae quorum light production without autoinducers. activation, % at 18.7 µM. AID 588436. V. cholerae BH1578 lux reporter, luminescence, 6 h. 0.16% of 350,000 active; in the data active = activation mostly above about 9.7%, no sharp cut-off; inconclusive = no clear call, values can overlap the other calls; inactive = mostly below about 3.7%
# Anthrax LF prot = blocks Bacillus anthracis lethal factor protease. inhibition, % at 10 µM. P15917. multiplex microsphere protease cleavage assay, LF. 0.12% of 360,000 active. AID 588501; also: plate controls were buffer without enzyme for full effect and enzyme alone for no effect
# BJeLR lethal = BJeLR cell viability loss. BJeLR (HRASV12) viability, CellTiter-Glo ATP luminescence, 48 h. inhibition, % (test concentration not listed). 0.17% of 300,000 active. AID 1554; in the data active = inhibition above about 50%; inconclusive = no clear call, values can overlap the other calls
# Bead autofluor = flagged as autofluorescent in microsphere protease counterscreen. fluorescence intensity (concentration not given with the values). compound autofluorescence counterscreen, microsphere flow cytometry; active compounds read high. AID 624483. 3.1% of 360,000 active; in the data active = fluorescence intensity above about 16000; inconclusive = no clear call, values can overlap the other calls
# Active calls of the source: *; i = inactive; ? = inconclusive; / = no result shown. Compounds with a hit are over-represented: about 3.7% of the library has one in this group of screens. Rule as the data show it, unless noted: active = inhibition above about 30%; inconclusive = no clear call, values can overlap the other calls; inactive = below that.
SMILES,BoNT-A LC inh2,BoNT F protease,BH1578 lux ind,Anthrax LF prot,BJeLR lethal,Bead autofluor
COc1ccc(C2N=C(Nc3ccc(C)cc3)Nc3nc(C)cc(=O)n32)cc1 (stereo not drawn),-0.8,1.8,-1.8,-2.1,2.6,3770
CCCCc1ccc(NC(=O)c2c(C)noc2C)cc1,-3.6,-9.5,-16.4,-0.5,-2.5,17390*
CCOC(=O)c1cccc(S(=O)(=O)N(CCO)Cc2cc3cc(OC)ccc3[nH]c2=O)c1,0.5,-2.6,-0.6,-2.4,-1.7,9606
CCOC(=O)c1cc(NC(=O)c2ccoc2C)cc(C(=O)OCC)c1,?,0.4,1.8,-2.9,-1.3,23038*
Cc1sc2ncn(CC(=O)NCC(=O)N(C)Cc3ccccc3)c(=O)c2c1C,1.4,1.9,i,-2.0,-19.6,22315*
O=C(Nc1ccc2c(c1)OCCO2)C1CCN(S(=O)(=O)c2cccs2)CC1,?,-2.7,i,2.1,-6.6,23275*
CC1CN(C2=NC(=O)/C(=C3/C(=O)N(Cc4ccc(F)cc4)c4ccccc43)S2)CC(C)O1 (stereo not drawn),?,?,-0.7,32.3*,-4.4,4079
Cc1cc(Oc2ccccc2)nc(SCC(=O)Nc2ccc(Cl)cc2Cl)n1,?,-11.2,-0.2,-2.1,-9.3,18063*
CC1(C)CC(=O)c2sc(NS(=O)(=O)Cc3ccccc3)nc2C1,?,1.9,-2.4,2.1,1.5,22981*
O=C(COc1ccc(Cl)cc1)N1CCN(S(=O)(=O)c2cc(F)ccc2F)CC1,0.4,-0.9,-1.3,-5.2,/,2890
CCCCn1c(N)c(N(CC)C(=O)c2cccs2)c(=O)[nH]c1=O,0.5,-4.2,i,-0.2,/,2932
CCOc1ccccc1N=Cc1c(O)n(C)c(=O)n(C)c1=O,-2.0,-22.5,i,-17.9,18.5,4297
CC(C)(C)c1ccc(OCC(=O)NC2CCS(=O)(=O)C2)cc1 (stereo not drawn),?,5.0,-0.5,2.2,7.1,19473*
CSc1nnc(-c2sccc2OCc2ccccc2)n1C,-1.3,-3.8,i,-0.5,-3.8,16539*
CCN(CC)CCCCOc1ccccc1OC,0.6,-0.6,-0.2,-1.5,-14.2,20460*
c1ccc(-n2nnnc2SCc2cn3ccccc3n2)cc1,0.0,-8.9,-2.1,-6.2,-8.5,?
Cc1cc2nc(-c3ccccc3)c(Cc3ccsc3)n2c(C)c1Br,2.0,-6.1,/,2.6,/,4299
COc1cc(NCC2COc3c(ccc(OC)c3OC)C2=O)c([N+](=O)[O-])cc1OC (stereo not drawn),-0.4,3.3,/,-2.0,/,5367
Cc1cc(C(=O)N2CCN(c3ncccn3)CC2)c(C)o1,-3.5,-3.4,i,-0.8,10.7,21168*
Cc1ccc(C(NC(=O)C2CCN(CCOc3ccccc3)CC2)c2ccccn2)cc1 (stereo not drawn),0.0,-4.7,-0.6,3.6,/,3754
CCC(=O)Nc1nc2ccc([N+](=O)[O-])cc2s1,/,/,-0.4,/,0.7,/
O=C(CSc1ccccc1)N1CCc2ccccc21,-0.3,-5.3,-0.3,-1.5,1.1,2916
CC(=O)N(c1ccccc1)c1ccccc1[N+](=O)[O-],-0.1,1.4,i,-3.5,/,3732
COc1cccc(CNC(=O)[C@@H]2CCCN2C(=O)[C@H]2CCCCN2C(=O)c2ccccc2C)c1,-1.1,-3.0,/,-9.2,/,6218
Cc1ccc(-n2c(=O)cc(NCc3cccnc3)[nH]c2=O)cc1,2.3,1.5,-0.3,0.0,-2.3,21543*
SMILES,BoNT-A LC inh2,BoNT F protease,BH1578 lux ind,Anthrax LF prot,BJeLR lethal,Bead autofluor
CC(=O)N1CCN(C(=O)C(Cc2ccccc2)NC(=O)c2ccccc2)CC1 (stereo not drawn),-3.0,-1.8,i,-0.6,/,8284
O=c1c2c3c(sc2n(CCN2CCCCC2)c(=O)n1Cc1ccco1)CCCCC3,?,-11.3,i,-3.7,-10.7,27290*
CC(/C=N/NC(=O)Cc1cccn1C)=C\c1ccco1,?,-6.3,-1.9,-7.2,1.6,22954*
CC(=O)Nc1ccc(-c2ccnc3c2CC(C)(C(=O)NCc2ccc(N4CCN(C)CC4)cc2)O3)cc1 (stereo not drawn),0.4,1.0,i,-2.6,/,3826
Cc1ccc(C)c(CSc2nnc(CCN)o2)c1,0.3,6.1,-0.5,1.6,-1.8,9821
CC(=O)Nc1nc(S(=O)(=O)c2ccc(C)cc2)c(Cl)s1,-2.6,-21.5,-1.6,-7.1,3.3,3735
O=C1c2ccccc2C(=O)N1CCCCN(C(=O)c1cc([N+](=O)[O-])cc([N+](=O)[O-])c1)c1ccc(Cl)cc1,0.1,-10.1,-2.8,-5.5,-10.0,6268
CC1(C)Cc2c(C#N)c(NCCN3CCOCC3)nc(-c3ccco3)c2CO1,2.4,1.2,i,-6.1,-11.3,21315*
COc1ccc(Br)cc1/C(C)=N/NC1=NCCN1,0.0,-2.4,i,-1.9,7.2,2684
CS(=O)(=O)N1CCN(C(=O)c2ccc(Br)s2)CC1,1.2,1.7,0.9,-0.9,-2.0,20324*
Cc1cccc(N2CCN(S(=O)(=O)c3ccc4c(c3)CCN4C(=O)CCC(=O)O)CC2)c1C,-1.8,-1.1,-2.7,-1.7,/,24315*
C/C(=C\C(=O)c1ccc(C)o1)Nc1ccc2c(c1)OCO2,-1.7,-11.7,0.4,-11.8,2.6,23606*
COc1cc(NC(=O)c2cnc(NCc3ccccc3)nc2C)cc(OC)c1OC,0.2,11.9,i,0.1,9.8,3393
O=C(c1cccn2c(=O)c3ccccc3nc12)N1CCN(Cc2ccc3c(c2)OCO3)CC1,-0.2,-0.4,i,1.4,-0.5,20636*
Cc1ccc2ccccc2c1C(O)c1ncc(-c2ccccc2)[nH]1 (stereo not drawn),-0.2,0.9,3.3,-0.3,/,3932
COCCn1nnnc1C(C(C)C)N(Cc1ccccc1)Cc1cc2cc(OC)ccc2[nH]c1=O (stereo not drawn),1.1,3.5,i,7.5,/,5669
CCOC(=O)C(=O)N(C)c1c(CC)nc2c(OCCC3CCCCC3)cccn12,-0.6,-0.5,1.3,-6.3,/,3655
O=C1c2ccccc2C(c2nnnn2-c2ccc3c(c2)OCCO3)N1CCCn1ccnc1 (stereo not drawn),-0.1,7.0,/,-1.4,/,6135
Cc1ccc(NC(=O)c2nc[nH]c2C(=O)N(C)CCO)cc1,0.0,-0.8,-0.5,0.8,/,3940
CCN1C(=O)CC(N2CCN(c3ccc(C(=O)c4ccncc4)cc3)CC2)C1=O (stereo not drawn),?,-1.6,-2.7,-3.1,1.1,20385*
O=C(Cc1ccc(Cl)cc1)c1c[nH]c(C(=O)NCc2cccnc2)c1,-0.6,-2.4,-0.3,-2.9,77.6*,4440
